Measurements as given in PubChem BioAssay (Tox21).
Results filed as inconclusive are left out. The source made the active and inactive calls. Unless noted, calls come from the whole dose curve; as a rule, active = well fitted curve in the direction sought with a large enough effect in the repeat runs; inconclusive = weak or mixed curves; inactive = no such curve, though single readings can be large; an effect the other way counts as inactive or inconclusive.

What was measured:
[1] = A CellTox Green Cytotoxicity Assay to monitor cytotoxicity in HEK293 cells - 32 hour (AID 1224881); note: nearly all actives have a fitted effect of over 40% in size; note: potency is the fitted concentration of half-maximal effect
Summary of the method: (§1)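 Nonlytic real-time cytotoxicity: HEK293 + CellTox Green reagent plated, 5 h preincubation, pintool compound addition (23 nL in DMSO), 37 C for 40 h, fluorescence measured at successive time points.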

[2] = A CellTox Green Cytotoxicity Assay to monitor cytotoxicity in HepG2 cells - 0 hour (AID 1224882); note: nearly all actives have a fitted effect of over 35% in size
Summary of the method: (§2)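 Read-out is fluorescence of a cyanine dye excluded from live cells that stains DNA of dead HepG2 cells, with signal proportional to cytotoxicity. Plates were read at 0, 8, 16, 24, 32 and 40 h after compound addition.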

[3] = A CellTox Green Cytotoxicity Assay to monitor cytotoxicity in HepG2 cells - 32 hour (AID 1224883); note: nearly all actives have a fitted effect of over 50% in size; note: potency is the fitted concentration of half-maximal effect
Summary of the method: as §2

[4] = A CellTox Green Cytotoxicity Assay to monitor cytotoxicity in HEK293 cells - 8 hour (AID 1224884); note: nearly all actives have a fitted effect of over 35% in size
Summary of the method: as §1

[5] = qHTS RealTime-Glo MT Cell Viability Assay in HepG2 cells - 16 hour (AID 1224885); note: nearly all actives have a fitted effect of over 50% in size; note: potency is the fitted concentration of half-maximal effect
Summary of the method: (§3)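 Cell number in HepG2 cultures estimated from NanoLuc luminescence generated by metabolic reduction of a prosubstrate by living cells. The homogeneous, nonlytic format allowed repeated reads at 0, 8, 16, 24, 32 and 40 h of compound exposure.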

[6] = qHTS RealTime-Glo MT Cell Viability Assay in HEK293 cells - 24 hour (AID 1224886); note: nearly all actives have a fitted effect of over 50% in size; note: potency is the fitted concentration of half-maximal effect
Summary of the method: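 Homogeneous bioluminescent viability format in HEK293 cells (600 cells/well). Following 5 h at 37 C/5% CO2, 23 nL compound was pintooled; the signal was measured repeatedly during 40 h incubation.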

[7] = qHTS RealTime-Glo MT Cell Viability Assay in HEK293 cells - 8 hour (AID 1224887); note: nearly all actives have a fitted effect of over 50% in size; note: potency is the fitted concentration of half-maximal effect
Summary of the method: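 Cells were seeded together with NanoLuc luciferase and a prosubstrate that viable cells reduce to a luciferase substrate. After a 5 h incubation at 37 C/5% CO2, compounds were added and luminescence was measured repeatedly during 40 h of treatment.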

[8] = qHTS RealTime-Glo MT Cell Viability Assay in HepG2 cells - 0 hour (AID 1224889); note: nearly all actives have a fitted effect of over 50% in size
Summary of the method: as §3

[9] = A CellTox Green Cytotoxicity Assay to monitor cytotoxicity in HepG2 cells - 8 hour (AID 1224890); note: nearly all actives have a fitted effect of over 45% in size; note: potency is the fitted concentration of half-maximal effect
Summary of the method: as §2

[10] = qHTS assay to identify small molecule antagonists of the estrogen receptor alpha (ER-alpha) signaling pathway using the BG1 cell line in the presence of 0.1 nM 17-beta-estradiol - cell viability counter screen (AID 1259241); note: nearly all actives have a fitted effect of over 40% in size
Summary of the method: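 VM7Luc4E2 cells (endogenous full-length ER-alpha, 4xERE-luciferase), cultured 5 days in charcoal-stripped serum, exposed to compounds with 0.1 nM 17beta-estradiol (final) for 22 hr at 37C. Viability read in same wells as live-cell protease fluorescence after 30 min.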

[11] = qHTS assay to identify small molecule antagonists of the androgen receptor (AR) signaling pathway using the MDA cell line in the presence of 0.5 nM R1881 - cell viability counter screen (AID 1259242); note: nearly all actives have a fitted effect of over 45% in size
Summary of the method: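 Counter screen for cytotoxicity run in the same wells as the AR antagonist reporter screen: MDA-kb2 cells were treated 16 hr with test compounds and 0.5 nM R1881, then live-cell protease activity was measured by fluorescence.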

[12] = qHTS assay to identify small molecule HDAC inhibitors (AID 1259364); note: top concentration of the series differs between compounds; nearly all actives have a fitted effect of over 45% in size
Summary of the method: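 Luminescence from a cell-permeant luminogenic class I/II HDAC substrate reports endogenous deacetylase activity in intact HCT-116 cells treated with compounds for 2 h.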

[13] = qHTS assay to identify small molecule HDAC inhibitors - cell viability counter screen (AID 1259365)
Summary of the method: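 Wild-type HCT-116 cells, 1,500/well, cultured overnight, then compound-treated 2 h at 37 C. Viability measured as ATP luminescence with CellTiter-Glo after 30 min at room temperature.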

[14] = qHTS assay to identify small molecule agonists of the sonic hedgehog signaling (Shh) pathway - cell viability counter screen (AID 1259366); note: nearly all actives have a fitted effect of over 50% in size; note: potency is the fitted concentration of half-maximal effect
Summary of the method: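 NIH/3T3-derived Gli1-Luc reporter cells, 2,000 per well, received compound after 4 h and were treated about 23 h at 37C. Viability measured in the same wells by CellTiter-Fluor fluorescence after 1 h.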

[15] = qHTS assay to identify small molecule antagonists of the sonic hedgehog signaling (Shh) pathway - cell viability counter screen (AID 1259367); note: nearly all actives have a fitted effect of over 55% in size; note: potency is the fitted concentration of half-maximal effect
Summary of the method: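 Seed 3T3 Gli1-Luc cells at 2,000 per well; incubate 4 hr; add compound in DMSO, then conditioned medium; incubate at 37C with 5% CO2; add CellTiter-Fluor after 23 hr; read fluorescence 1 hr later.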

[16] = target: Estrogen receptor (Homo sapiens) (UniProt P03372); assay: qHTS assay to identify small molecule antagonists of the estrogen receptor alpha (ER-alpha) signaling pathway using the BG1 cell line in the presence of 0.1 nM 17-beta-estradiol (AID 1259244); note: nearly all actives have a fitted effect of over 50% in size; note: potency is the fitted concentration of half-maximal effect
Summary of the method: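 Cells: VM7Luc4E2, endogenous ER-alpha, 4x ERE-luc stable. Pre-culture 5 d, phenol red-free, charcoal-stripped FBS. Plated 24 h, compound + E2 0.1 nM final, 22 h 37C/5% CO2. Readout ONE-Glo luminescence.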

[17] = qHTS assay to identify small molecule phospholipidosis (PLD) inducers (AID 1259344; active = well fitted curve in the direction sought with a large enough effect; an effect the other way counts as inactive or inconclusive)
Summary of the method: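 Quantitative HTS in HepG2: compound plus LipidTOX Red dye for 24 h, paraformaldehyde fixation with Hoechst 33342, widefield high-content imaging; amiodarone as positive and DMSO as negative control.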

[18] = qHTS assay to identify small molecule agonists of the sonic hedgehog signaling (Shh) pathway (AID 1259368; calls by dose curve;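 note: NIH/3T3-derived 3T3Gli1-Luc cells carrying a stable Gli1-driven firefly luciferase reporter; series mostly up to about 92 µM; nearly all actives have a fitted effect of over 15% in size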)
Summary of the method: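 3T3Gli1-Luc (NIH/3T3 clone, stable Gli1-Luc); 4 hr pre-incubation, then cpd in DMSO 24 hr, 37 C/5% CO2; luciferase reagent 30 min RT; luminescence.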

[19] = A CellTox Green Cytotoxicity Assay to monitor cytotoxicity in HEK293 cells - 16 hour (AID 1224888); note: nearly all actives have a fitted effect of over 35% in size
Summary of the method: as §1

[20] = target: Androgen receptor (Homo sapiens) (UniProt P10275); assay: qHTS assay to identify small molecule antagonists of the androgen receptor (AR) signaling pathway using the MDA cell line in the presence of 0.5 nM R1881 (AID 1259243); note: nearly all actives have a fitted effect of over 50% in size
Summary of the method: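 Luciferase luminescence is the read-out: compounds are tested for suppressing 0.5 nM R1881-driven MMTV reporter activity in MDA-kb2 cells after 16 hr at 37C.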

Measured: Potency

Chain of Estrogen receptor (Homo sapiens) (P03372 whole entry, looked up): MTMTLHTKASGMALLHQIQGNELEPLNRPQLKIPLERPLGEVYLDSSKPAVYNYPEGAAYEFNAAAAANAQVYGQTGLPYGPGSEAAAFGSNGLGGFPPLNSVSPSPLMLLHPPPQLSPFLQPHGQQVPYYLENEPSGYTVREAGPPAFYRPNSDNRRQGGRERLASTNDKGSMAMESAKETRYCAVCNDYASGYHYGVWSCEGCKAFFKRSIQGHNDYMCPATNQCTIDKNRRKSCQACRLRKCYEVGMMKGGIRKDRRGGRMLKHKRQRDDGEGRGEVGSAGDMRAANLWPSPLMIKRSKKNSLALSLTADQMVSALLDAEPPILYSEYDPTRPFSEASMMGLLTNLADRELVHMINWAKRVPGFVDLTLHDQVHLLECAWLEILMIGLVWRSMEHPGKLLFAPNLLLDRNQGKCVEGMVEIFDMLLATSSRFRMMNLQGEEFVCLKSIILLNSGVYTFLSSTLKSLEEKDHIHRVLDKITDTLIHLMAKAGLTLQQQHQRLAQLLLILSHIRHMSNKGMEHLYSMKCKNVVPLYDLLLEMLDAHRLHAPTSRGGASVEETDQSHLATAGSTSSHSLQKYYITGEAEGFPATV
Chain of Androgen receptor (Homo sapiens) (P10275 whole entry, looked up): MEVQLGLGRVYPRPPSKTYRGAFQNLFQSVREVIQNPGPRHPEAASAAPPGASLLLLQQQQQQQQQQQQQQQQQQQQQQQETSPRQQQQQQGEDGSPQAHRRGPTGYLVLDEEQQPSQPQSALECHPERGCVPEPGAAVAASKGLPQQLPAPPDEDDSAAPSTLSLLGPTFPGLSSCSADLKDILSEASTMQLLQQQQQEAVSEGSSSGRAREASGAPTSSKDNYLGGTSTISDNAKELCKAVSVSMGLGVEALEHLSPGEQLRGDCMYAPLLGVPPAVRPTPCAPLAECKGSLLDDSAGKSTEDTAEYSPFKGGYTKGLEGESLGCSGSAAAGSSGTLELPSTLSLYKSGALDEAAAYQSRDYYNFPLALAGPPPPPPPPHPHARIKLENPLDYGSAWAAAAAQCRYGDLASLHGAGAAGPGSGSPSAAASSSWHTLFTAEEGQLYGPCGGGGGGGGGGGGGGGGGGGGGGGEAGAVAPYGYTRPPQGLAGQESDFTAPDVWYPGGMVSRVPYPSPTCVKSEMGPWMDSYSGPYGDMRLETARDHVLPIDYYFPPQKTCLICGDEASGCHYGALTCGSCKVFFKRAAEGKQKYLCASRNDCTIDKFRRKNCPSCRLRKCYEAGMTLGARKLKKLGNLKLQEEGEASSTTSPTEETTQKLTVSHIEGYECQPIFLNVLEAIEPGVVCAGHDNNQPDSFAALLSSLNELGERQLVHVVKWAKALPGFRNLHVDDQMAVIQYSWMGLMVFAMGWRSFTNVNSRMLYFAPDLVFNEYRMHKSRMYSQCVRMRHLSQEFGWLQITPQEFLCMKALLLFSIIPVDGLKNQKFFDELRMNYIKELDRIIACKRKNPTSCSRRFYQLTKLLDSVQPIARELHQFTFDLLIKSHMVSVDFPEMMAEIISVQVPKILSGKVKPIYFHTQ

CN(N=O)C(N)=O
not listed: [16] | [17] | [18] | [19] | [20]
inactive: all other assays above

NC(=O)c1cc([N+](=O)[O-])cc([N+](=O)[O-])c1
not listed: [19] | [20]
inactive: all other assays above

COC(C)(C)C
not listed: [16] | [17] | [19] | [20]
inactive: all other assays above

Cc1cc(C)nc(Nc2ccccc2)n1
not listed: [6] | [9] | [12] | [17] | [20]
inactive: all other assays above

O=[N+]([O-])c1ccc(CBr)cc1
not listed: [6] | [17] | [18] | [20]
inactive: all other assays above

CCOP(=S)(OCC)SCSP(=S)(OCC)OCC
not listed: [8] | [10] | [14] | [15] | [17] | [19] | [20]
inactive: all other assays above

CCCCc1ccc(O)cc1
active: [3] 21.8 µM | [6] 19.5 µM
not listed: [7] | [17] | [20]
inactive: all other assays above

Cc1ncc(CNC(=O)N(CCCl)N=O)c(N)n1
not listed: [8] | [9] | [19] | [20]
inactive: all other assays above

C#C[C@]1(O)C=C[C@H]2[C@@H]3CCC4=CC(=O)CC[C@@H]4[C@H]3CC[C@@]21CC
not listed: [6]
inactive: all other assays above

N#CC(CCc1ccc(Cl)cc1)(Cn1cncn1)c1ccccc1 (stereo unspecified)
inactive: [2] | [4] | [12] | [13] | [18]
active: [1] 54.9 µM | [3] 21.9 µM | [5] 27.5 µM | [6] 17.4 µM | [7] 21.9 µM | [9] 34.7 µM | [16] 27.3 µM | [14] 48.6 µM | [15] 27.3 µM

COC(=O)c1c(C(F)F)nc(C(F)(F)F)c(C2=NCCS2)c1CC(C)C
not listed: [17] | [19] | [20]
inactive: all other assays above

CCS(=O)(=O)C(C)(C)S(=O)(=O)CC
not listed: [6] | [20]
inactive: all other assays above

CNC(=O)Oc1ccc(N(C)C)c(C)c1
not listed: [6] | [8] | [17] | [20]
inactive: all other assays above

C=C(C)CN(CC)c1c([N+](=O)[O-])cc(C(F)(F)F)cc1[N+](=O)[O-]
not listed: [7] | [17] | [19] | [20]
inactive: all other assays above
